An excerpt weighted towards active compounds, which were near 2.4% of everything screened.
D2 ag-1: activates the human D2 dopamine receptor. hit rate 0.53% among 340,000. activation, % at 2 µM. AID 485358. HEK293 T-REx D2 cells, calcium flux agonist mode;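 active = activation over 3 SD above normal in the single-dose calcium agonist read, cut at about 30% in these data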; also: 0% is about no effect
Target sequence (P14416 whole entry, looked up): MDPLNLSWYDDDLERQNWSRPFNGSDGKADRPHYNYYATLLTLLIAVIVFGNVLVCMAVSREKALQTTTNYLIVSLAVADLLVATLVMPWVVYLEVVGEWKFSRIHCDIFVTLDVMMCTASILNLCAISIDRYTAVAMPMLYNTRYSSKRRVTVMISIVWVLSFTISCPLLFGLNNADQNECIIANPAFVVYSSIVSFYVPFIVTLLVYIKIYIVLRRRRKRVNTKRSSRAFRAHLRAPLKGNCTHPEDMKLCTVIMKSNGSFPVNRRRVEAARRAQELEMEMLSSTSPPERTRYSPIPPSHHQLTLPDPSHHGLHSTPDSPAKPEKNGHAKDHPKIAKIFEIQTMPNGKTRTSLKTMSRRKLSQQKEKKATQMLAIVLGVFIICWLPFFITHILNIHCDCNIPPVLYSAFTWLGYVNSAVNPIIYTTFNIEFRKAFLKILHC
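Agonism is scored from calcium flux in a force-coupled, inducible HEK293 cell line expressing D2, read kinetically for 180 s after compound addition against dopamine controls.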
D2 antagonist: antagonists of human D2 dopamine receptor | P14416 | HEK293 TREx D2 cells, calcium flux, dopamine EC80 | inhibition, % at 10 µM | hit rate 2% among 340,000 | AID 485344; in the data active = inhibition above about 30%; inactive = below that, where a call was filed; also: 0% is about no effect
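Measurement of antagonist activity uses fluorescent calcium dye in inducible HEK293 T-REx D2 cells: 10 s baseline, compound addition with 180 s read, EC80 dopamine addition with a further 180 s read.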
D2 ag-2: activates the human D2 dopamine receptor. P14416. DiscoveRx PathHunter D2 beta-arrestin, luminescence, 90 min; 100% = 57 uM dopamine signal. activation, % (test concentration not listed). hit rate 0.084% among 360,000. AID 624465; in the data active = activation above about 40%; inconclusive = between about 15% and that limit
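DiscoveRx PathHunter D2 beta-arrestin cells (2,100/well) attached overnight, then compound-stimulated 90 min at 37 C in HBSS/10 mM HEPES/0.1% Tween-20 buffer; beta-galactosidase complementation read by luminescence after 1 h at ambient temperature. Dopamine 57 uM final (EC100) as control.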
D2 PAM-1: D2 dopamine receptor (human) potentiation; P14416; HEK293 T-REx D2, calcium flux, EC20 dopamine potentiation; potentiation, % at 10 µM; hit rate 0.34% among 340,000;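 active = potentiation over 3 SD above the plate norm, cut at about 30% in these data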; also: 0% is about no effect
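Cells plated with tetracycline inducer and held overnight at 30 C; calcium dye loaded 30–90 min at room temperature; baseline taken, compound added and read 180 s; EC20 dopamine then added and read 180 s.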
D2 PAM-2: potentiates the human D2 dopamine receptor allosterically. AID 624464. potentiation, % (test concentration not listed). hit rate 0.23% among 360,000. DiscoveRx D2 beta-arrestin cells, luminescence, 90 min; 100% = 57 uM dopamine signal; in the data active = potentiation above about 50%; inconclusive = mostly about 30% to 49%
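PathHunter beta-arrestin assay in DiscoveRx D2 cells. Compounds were added with an EC20 of dopamine (50 nM final) for 90 min at 37 deg C. Luminescence was read 1 h after detection reagent, with 57 uM dopamine as the EC100 control.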
The depositor's hits bear a star; ? = inconclusive; · = no result shown; ! = not active in a repeat.

SMILES	D2 ag-1	D2 antagonist	D2 ag-2	D2 PAM-1	D2 PAM-2
COc1ccc2oc(C(=O)OCC(=O)N3CCCCC3)c(C)c2c1	-0.6	31.3*	-4.5	-1.2	-0.4
CC(C)(C)C1CCC(C(=O)Nc2ccc(N3CCOCC3)cc2N2CCOCC2)CC1 (configuration not stated)	-0.1	31.4*	-4.2	-13.6	-4.7
Cc1ccc(-c2nnc(SCC(=O)N3CCCc4ccccc43)o2)cc1	·	·	·	0.6	·
O=C1CCNc2cc3ccccc3cc21	-0.5	5.9	14.9	28.1	55.4*
N#Cc1c(Sc2ncc(C(F)(F)F)cc2Cl)nsc1C/C=N\OCc1c(F)cccc1Cl	0.5	-4.3	2.3	1.8	57.7*
O=C(NCC(c1cccnc1)N1CCN(c2ccccc2)CC1)OCc1ccccc1 (configuration not stated)	0.3	-2.6	4.5	31.0*	-4.2
O=C(NCCN1CCOCC1)c1cc2sccc2n1Cc1ccc(F)cc1	0.1	37.8*	-2.1	-26.0	-16.1
O=C(CN1CCc2ccccc2C1)Nc1ccccc1N1CCCCCC1	-0.6	-39.8	-1.4	3.3	-22.0
COc1cc(C(C)=O)ccc1OCCCN1CCC(Cc2ccccc2)CC1	-1.9	34.6*	-1.8	7.5	-11.1
COc1ccc(/C=C/C(=O)NCC(=O)N/N=C/c2cc(Br)ccc2OC)cc1	0.3	69.5*	2.0	-17.9	-18.9
COc1ccc2c(c1)Sc1ccccc1N2CCN(C)C	-1.8	40.0*	-4.0	·	-37.2
CCc1ccccc1NC(=O)Cn1nnc(C(=O)NCc2cccc(OC)c2)c1N	0.0	·	-5.9	69.6*!	-14.2
CCCCn1cnc2c(=S)nc(N)[nH]c21	0.8	5.5	2.8	5.2	-5.5
Cc1noc(NS(=O)(=O)c2ccc(NC(=O)c3cccc(S(=O)(=O)Nc4ccccc4F)c3)cc2)c1C	·	·	-1.2	·	8.4
CCN(CC(=O)Nc1c(F)cccc1F)C(=O)C1COc2ccccc2O1 (configuration not stated)	0.0	35.7*	0.6	9.4	0.2
CS(=O)(=O)Cc1ccc(C(=O)NC2CCN(Cc3ccccc3)C2)cc1 (configuration not stated)	0.1	26.9	1.6	-10.9	-10.9
CCOc1ccc(N(C)S(=O)(=O)c2c[nH]c(C(=O)OC)c2)cc1	0.2	6.9	3.0	-5.6	-1.2
C=CCNC(=O)CC(=O)N/N=C/c1ccc(C(=O)OC)cc1	0.8	33.4*	1.1	-2.1	-9.2
Cc1cc(F)ccc1S(=O)(=O)N1CCCOC1CNC(=O)C(=O)NCCCN1CCOCC1 (configuration not stated)	31.6*	19.8	2.6	-6.6	-23.4
Cc1ccc(CNC(=O)CN2N=C(c3ccccc3)CCC2=O)cc1	-0.3	·	·	-1.3	·
CCc1ccc(CNC(=O)C(C)n2ccc3cc(S(=O)(=O)N4CCCCCC4)ccc32)cc1 (configuration not stated)	1.1	·	·	0.5	·
CC(Sc1nnc(-c2ccccc2F)n1C1CC1)C(=O)N1CCCC1 (configuration not stated)	0.5	-6.6	-3.0	6.4	-1.9
COc1ccc(-c2oc3cccnc3c2/C=C/c2ccc(OC)c(OC)c2)cc1	0.5	30.0*	-0.9	-2.8	8.8
Cc1ccc(NC(=O)Cn2c(=O)n(Cc3ccco3)c(=O)c3oc4ccccc4c32)cc1C	0.6	·	·	-4.7	·
CCCN1C(=O)C(NC(=O)c2ccccc2OC)(C(F)(F)F)C(C(=O)OC)=C1C (configuration not stated)	0.5	·	·	-3.6	·
SMILES	D2 ag-1	D2 antagonist	D2 ag-2	D2 PAM-1	D2 PAM-2
COc1ccc(C)cc1NC(=O)C(NCC(O)c1ccccc1)c1ccccc1 (configuration not stated)	0.2	33.5*	-2.9	-14.5	-7.0
CCC(=O)N1CCc2cc(CNS(=O)(=O)c3c(C)cc(C)cc3C)ccc21	-0.5	·	·	15.3	·
Cc1ccc([C@H]2C[C@H](O)[C@@H](n3cc(-c4ccc(F)cc4)nn3)CN2CC2CCCCC2)cc1	·	·	-5.9	·	-5.9
CON(C)C(=O)CC(CNC(=O)OC(C)(C)C)c1ccc(Cl)cc1 (configuration not stated)	·	·	-0.6	·	-6.0
COc1ccc(N2C(=O)CSC2c2cccc(OC)c2OC)cc1 (configuration not stated)	0.3	50.7*	-2.8	-0.3	-7.6
c1ccc(OCCOCCN2CCc3ccccc3C2)cc1	-0.8	64.9*	-5.0	-24.8	-9.1
CCn1nc(NC(=O)c2ccncc2)c2cc3cc(C)ccc3nc21	-0.3	-2.9	-2.8	34.5*	-13.9
CCSc1ccccc1C(=O)N1CCC2(CC1)CC(=O)c1ccccc1O2	0.3	-16.2	5.4	1.5	-11.4
COc1ccc(-c2noc(-c3ccccc3C(=O)NCc3ccco3)n2)cc1OC	-0.2	-4.8	-2.0	32.2*	-12.7
Nc1cc(N)nc(SCc2ccccc2)n1	-0.1	-13.8	-0.3	-11.2	-0.5
COc1ccc2oc(C(=O)OCC(=O)N3CCN(C(C)=O)CC3)c(C)c2c1	0.9	-9.1	-3.9	-2.2	27.8
CC(C)(Cc1ccc(O)cc1)NC(=O)CC(=O)N=Nc1c(O)[nH]c2ccc(Br)cc12	31.1*	3.2	2.2	-15.9	-11.5
Cc1ccc(Nc2cc(-c3ccccc3)nc3ncnn23)cc1	-0.2	33.5*	-2.7	-1.4	-7.7
O=C(NC1CCN(Cc2ccc(F)cc2)CC1)c1ccccc1	-1.4	114.8*	-5.0	-20.4	-14.9
COc1ccc(N2CCN(C3CCCN(Cc4ccc(F)cc4)C3)CC2)cc1 (configuration not stated)	0.1	-16.4	0.9	-4.7	-24.0
COc1cccc(/C=N/NC(=O)c2cc3c(OC)ccc(OC)c3[nH]2)c1O	-1.9	8.7	-4.2	-14.1	52.0*
O=C(CSc1nccn1Cc1ccccc1)Nc1ccc2c(c1)OCCO2	0.8	·	·	·	·
COc1ccc(C(=O)c2ccc(N3CCN(C4CC(=O)NC4=O)CC3)cc2)cc1F (configuration not stated)	-0.1	34.0*	-1.2	3.0	14.0
COc1ccccc1/C=N/NC(=O)c1ccc(Br)cc1	-0.9	71.6*	-1.4	-13.1	-15.5
COC(=O)c1ccn(CSc2cc(Cl)ccc2Cl)n1	1.1	41.8*	2.7	-0.8	-1.9
O=C(N/N=C/c1ccc(OC(F)F)cc1)c1ccc(Br)cc1	-0.7	31.3*	0.3	-19.7	-30.8
COc1cc2c(cc1OC)[C@@H]1Cc3ccc(OC)c(OC)c3CN1CC2	4.0	57.2*	-2.0	-21.3	-19.1
Cc1ccc(-n2c(CNc3ccc(F)cc3)nnc2SCC(=O)N2CCCC2)cc1	0.7	30.1*	-2.8	7.4	-19.5
COc1ccc(NC(=O)C2CCN(c3ncnc4c3nc3n4CCCCC3)CC2)cc1Cl	0.0	5.0	-0.4	6.8	-5.1
COc1ccc(C)cc1S(=O)(=O)NCCC1=CCCCC1	0.9	18.2	-3.0	6.9	-16.9
